ATXN viability: Viability Counterscreen for Primary qHTS for Inhibitors of ATXN expression; actives 0.49% (n = 400,000); AID 651635, 2014; S2 cells (HEK-293 line with an ATXN2-luciferase reporter) viability, CellTiter-Fluor protease fluorescence, 24 h; Potency, µM (series often up to 56.7 µM), hits mostly cytotoxic; note: potency is the fitted concentration of half-maximal effect; nearly all actives have a fitted effect of over 40% in size
TGFb inhibitor: qHTS for Inhibitors of TGF-b; HepG2 CAGA-GFP TGF-b/SMAD3 reporter, GFP fluorescence, 18 h; TGF-beta stimulated, 500 pg/mL final; Potency, µM (titrated, usually from 46.1 µM), for the others: at the highest dose activity, negative = inhibition, most hits filed as inhibitors; actives 1.2% (n = 410,000); AID 588855, 2011; note: potency is the fitted concentration of half-maximal effect; % is set by controls: 0 for no effect and ±100 for the full control effect; nearly all actives have a fitted effect of over 65% in size
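Inhibition was scored as loss of TGF-beta-induced (500 pg/mL final, 18 hours, 37 degrees C) GFP in HEPG2 cells carrying a CAGA-GFP reporter, in DMEM with 1% FBS. Well GFP was summed per cell; Activity was normalised to unstimulated and stimulated DMSO wells, then concentration-response fitting.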
D3 antag: qHTS of D3 Dopamine Receptor Antagonist: qHTS; D(3) dopamine receptor (Homo sapiens), P35462; D3R cells, DiscoveRx beta-arrestin luminescence, antagonist mode; active compounds read low; max response, negative = inhibition, %; actives 2.5% (n = 360,000); in the data active = max response below about -50%; inconclusive = no clear call, values can overlap the other calls; note: % is set by controls: 0 for no effect and ±100 for the full control effect
Target sequence (P35462 whole entry, looked up): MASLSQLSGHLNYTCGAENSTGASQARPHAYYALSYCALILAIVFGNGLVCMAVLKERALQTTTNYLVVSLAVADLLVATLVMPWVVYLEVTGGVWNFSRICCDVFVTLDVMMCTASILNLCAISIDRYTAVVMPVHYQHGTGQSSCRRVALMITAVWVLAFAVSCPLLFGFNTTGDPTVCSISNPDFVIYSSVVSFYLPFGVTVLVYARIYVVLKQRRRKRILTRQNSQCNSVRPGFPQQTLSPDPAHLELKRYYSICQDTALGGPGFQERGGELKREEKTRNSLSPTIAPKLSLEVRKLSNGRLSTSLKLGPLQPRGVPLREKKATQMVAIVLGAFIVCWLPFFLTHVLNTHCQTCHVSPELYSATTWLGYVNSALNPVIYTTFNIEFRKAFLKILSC
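Cells plated overnight at 1500 cells/well, then exposed to library compounds with dopamine controls for 90 minutes at 37 degrees C. DiscoveRx reagent added for 30–60 minutes at room temperature; luminescence read, quantitative HTS format.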
HepG2 viability: qHTS for Inhibitors of TGF-b: Cytotox Counterscreen | HepG2 CAGA-GFP viability, ATP luminescence, 18 h | actives 0.76% (n = 410,000) | Potency, µM (highest dose often 46.1 µM), inactives show top-dose activity change, negative = cytotoxicity, most hits filed as cytotoxic; note: potency is the fitted concentration of half-maximal effect
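CellTiter-Glo luminescence gave cytotoxicity after 18 hours at 37 degrees C. The cells were HepG2 CAGA-GFP in 1% FBS DMEM, stimulated with 500 pg/mL TGF-beta after compound addition. %Activity was normalised to no-cell wells (complete cell-killing) and DMSO (no toxicity), and curves were fitted and classified.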
D3 ag: qHTS of D3 Dopamine Receptor Agonist: qHTS; max activation, %; D3R DiscoveRx beta-arrestin cells, luminescence, 90 min; D(3) dopamine receptor (Homo sapiens), P35462; actives 0.58% (n = 410,000); in the data active = max activation above about 30%; note: 0% is about no effect
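Cells at 1500/well, incubated overnight, then treated with pinned compounds (dopamine as control) for 90 min at 37 degrees C. DiscoveRx reagent added for 30 - 60 minutes at room temperature; luminescence read.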
ATXN2 expr inh: Primary qHTS for Inhibitors of ATXN expression | Potency, µM (titrated, usually from 57 µM), inactives show at the top dose activity change, negative = inhibition, hits mostly inhibitors | HEK-293 ATXN2-luciferase reporter, luminescence, 24 h | actives 0.72% (n = 360,000); note: potency is the fitted concentration of half-maximal effect; % is set by controls: 0 for no effect and ±100 for the full control effect; nearly all actives have a fitted effect of over 55% in size
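qHTS (up to 57 uM final) was run with 24 h compound exposure of reporter cells at 37 °C. Each well was multiplexed: SteadyGlo luminescence measured ATXN2-luciferase expression after a fluorogenic Gly-Phe-AFC viability readout (25 uM final).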
* marks the source's active call; other numbers are inactive results; i = inactive; ? = inconclusive; / = no result shown. Rows were chosen to be rich in hits. Some 4.8% of all compounds tested hit in one or more screens of this group. Unless noted, calls come from the whole dose curve; as a rule, active = well fitted curve in the direction sought with a large enough effect; inconclusive = small, poorly fitted or top-dose-only effect, or another doubt; inactive = no such curve, though single readings can be large; an effect the other way counts as inactive or inconclusive.

SMILES | ATXN viability | TGFb inhibitor | D3 antag | HepG2 viability | D3 ag | ATXN2 expr inh
COc1ccccc1NC(=O)Cn1c(=O)n(-c2cccc(Cl)c2)c(=O)c2sc3ccccc3c21 | i | 0% | / | 3% | 8 | -2%
Cc1cccc(NP(=O)(Oc2ccccc2F)Oc2ccccc2F)c1 | i | 13µM* | 15 | -60% | -1 | -16%
CN1CCN(c2cc([N+](=O)[O-])ccc2Cl)CC1 | i | 0% | -99* | 1% | -17 | -10%
Cc1ccc(N2CCN(C(=O)c3cn(CC4CCCCC4)nn3)C(C)C2)cc1 (configuration not stated) | i | ? | -13 | -4% | -7 | 6%
CN[C@@H]1Cc2cccc3[nH]c(=O)n(c23)C1 | / | / | / | / | / | -3%
COc1ccc(CN2CCCC(C(=O)c3sccc3C)C2)cc1O (configuration not stated) | i | -8% | -74* | -27% | -20 | 1%
CO/C=C(/C(=O)OC)c1ccccc1Oc1cc(Oc2ccccc2C#N)ncn1 | ? | / | / | / | 22 | ?
CSc1cccc(CNC(=O)C2CCC(=O)N(Cc3cccc(C(F)(F)F)c3)C2)c1 (configuration not stated) | i | ? | -25 | -10% | 15 | 3%
CCC(=O)OC1(Cc2ccc(CC)cc2)CC(C)N(C)CC1C (configuration not stated) | i | -1% | -56* | -12% | -45 | -19%
COc1ccccc1N1CCN(CCc2ccccc2)CC1 | i | 0% | -104* | 2% | -1 | /
CCOC(=O)c1c(C)n(Cc2ccccc2)c2ccc(OCC(O)Cn3nc(C)nc3C)cc12 (configuration not stated) | i | 0% | -12 | -25% | -1 | ?
CC1CN(C(=O)c2ccc(S(=O)(=O)Nc3ccccc3F)cc2)CC(C)O1 (configuration not stated) | ? | 17% | -6 | 10% | -6 | 6%
C/C1=C\[C@@H](C)C/C=C/[C@H]2[C@@H]3O[C@]3(C)[C@@H](C)[C@H]3[C@H](Cc4c[nH]c5ccccc45)NC(=O)[C@]32C(=O)/C=C/C(=O)[C@@H]1O | 32µM* | 2.8µM* | -51* | -98% | -46 | ?
COc1ccc(C2C=C(c3ccccc3)Nc3nc(NC(=O)/C=C/c4ccccc4Cl)nn32)cc1 (configuration not stated) | i | ? | / | -34% | 4 | ?
COc1cc(CN2CCCC(C(=O)c3sccc3C)C2)cc(OC)c1O (configuration not stated) | i | -3% | -27 | 14% | -2 | /
O=S(=O)(c1ccc(F)cc1)N1CCCCC1c1cccnc1 (configuration not stated) | i | 2% | 6 | 5% | -3 | -4%
Cc1ccc(NC(=O)C2CCN(C(=O)c3cnn(-c4ccccc4)c3-n3cccc3)CC2)cc1Cl | ? | 14µM* | / | -27% | 3 | ?
Cc1cccc(N2CCN(CCc3ccccc3)CC2)c1C | i | ? | -68* | -70% | 20 | -1%
Cc1ccc(N2CCN(CCc3ccccc3)CC2)cc1 | i | -3% | -66* | -26% | -45 | -1%
COc1cc(CN2CCCC(C(=O)c3sccc3C)C2)cc(Cl)c1O (configuration not stated) | i | 0% | -51* | -8% | -19 | -19%
Cc1ccc(C(=O)COC(=O)c2cccc(NC(=O)c3ccc(Br)cc3)c2)cc1 | ? | 2% | / | -17% | 8 | 10%
N#CC(C#N)=NNc1ccc(-n2ccc(C(F)(F)F)n2)cc1 | ? | 3.2µM* | -2 | -45% | 23 | ?
O=C(NCNC(=O)N[C@H]1C(=O)NC(=O)N1CO)N[C@H]1C(=O)NC(=O)N1CO | i | / | / | / | / | /
CC(C)(C)c1ccc(O)c(CN2CCN(c3ccccc3)CC2)c1 | i | -9% | -71* | -9% | -7 | -12%
c1ccc(CCN2CCCC2)cc1 | / | 2% | / | -1% | / | /
COc1ccccc1CN1CCCCC1c1cccnc1 (configuration not stated) | i | -1% | -9 | 0% | 33* | -2%

Screens deposited in PubChem by National Center for Advancing Translational Sciences (NCATS).
